Assay outcomes: PubChem, National Center for Advancing Translational Sciences (NCATS)
Only some compounds are listed: those with a hit (about 19% of all), similar ones and a draw of the others.
HT1080 IDH1KD tx = qHTS for induction of synthetic lethality in tumor cells producing 2HG: qHTS for the HT-1080-IDH1KD cell line. Potency, µM (titrated, usually from 46.1 µM), without a hit: at the top dose activity, negative = toxicity, hits mostly cytotoxic. HT-1080 IDH1 knockdown viability, ATP luminescence, 48 h. AID 686971, 2013. 360,000 tested, 2% active;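 also: 0% = DMSO wells and -100% = cell-free medium wells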
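Assay cells: HT-1080 with IDH1 knockdown, 750 per well, RPMI/5% FBS. Exposure: 48 h at 37 °C following 2 h pre-incubation. Read: CellTiter-Glo luminescence; fitted concentration-response, curve class assigned.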
KB-V1 cytotox = qHTS assay for MDR1-selective chemotherapeutics: Primary screen using the drug-selected MDR subline cells KB-V1 | KB-V1 MDR cells viability, CellTiter-Glo, 72 h | Potency, µM (titrated, usually from 46.1 µM), most hits filed as cytotoxic | 400,000 tested, 3.4% active; also: nearly all actives have a fitted effect of over 60% in size
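Cytotoxicity toward P-gp-expressing KB-V1 cells was determined as loss of CellTiter-Glo luminescence after 72 h at 37 degrees C. Compounds were tested in quantitative HTS format across a concentration range, with curves fitted to normalized data.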
TDP1 cell CPT = qHTS for Inhibitors of human tyrosyl-DNA phosphodiesterase 1 (TDP1): qHTS in cells in presence of CPT; 420,000 tested, 12% active; chicken DT40 Tdp1-/-;hTDP1 cells + 20 nM CPT, ATP luminescence, 48 h; Potency, µM (top dose mostly 46.2 µM), without a hit: top-dose activity change, negative = growth inhibition, usual class: inhibitors; also: nearly all actives have a fitted effect of over 55% in size
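Chicken DT40 Tdp1-/- cells stably complemented with human TDP1 were seeded at 400 cells/well in medium containing 20 nM camptothecin, exposed to pin-transferred compounds, and grown at 37 °C for at least 48 hr. Viability was read as ATP luminescence.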
HT1080-NT tox = qHTS for induction of synthetic lethality in tumor cells producing 2HG: qHTS for the HT-1080-NT fibrosarcoma cell line; AID 686970, 2013; Potency, µM (titrated, usually from 46.1 µM), for inactives: top-dose activity, negative = less viability, usual class: cytotoxic; 360,000 tested, 1.6% active; HT-1080-NT fibrosarcoma viability, CellTiter-Glo ATP luminescence, 48 h;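 also: NT is the 2HG producing partner of a matched IDH1 knockdown line; 0% = DMSO-treated cells and -100% = media-only wells without cells; nearly all actives have a fitted effect of over 55% in size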
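Viability of the 2HG-overproducing fibrosarcoma line after 48 hours of compound exposure at 37 degrees C was determined by luminescence with CellTiter-Glo, and concentration-effect curves were then fitted and categorized.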
KB-3-1 tox = qHTS assay for MDR1-selective chemotherapeutics: Primary screen using the parental adenocarcinoma cell KB-3-1. KB-3-1 viability, CellTiter-Glo ATP luminescence, 72 h. Potency, µM (top dose mostly 46.1 µM), usual class: cytotoxic. 400,000 tested, 1.4% active. AID 1347075, 2019; also: nearly all actives have a fitted effect of over 60% in size
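Here the drug-naive KB-3-1 line serves as comparator for MDR sub-line selectivity; cells received compound titrations, 72 h at 37 °C, then CellTiter-Glo readout.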
TDP1 cell noCPT = qHTS for Inhibitors of human tyrosyl-DNA phosphodiesterase 1 (TDP1): qHTS in cells in absence of CPT | Potency, µM (doses to about 46.2 µM), inactives show top-dose activity change, negative = growth inhibition, usual class: inhibitors | AID 686978, 2013 | 420,000 tested, 15% active | DT40 Tdp1-/- hTDP1 cells, no CPT, ATP luminescence, 48 h; also: nearly all actives have a fitted effect of over 55% in size
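Camptothecin absent (DMSO only). Human TDP1-complemented DT40 knockout cells, 400 cells/well, 37 °C for minimum 48 hr; ATP measured via CellTiter-Glo, 30 min dark incubation, luminescence.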
Numbers without * were called inactive; i = inactive; ? = inconclusive; . = no result shown; ! = not active in a repeat. Calls follow the shape of the dose curve; as a rule, active = well fitted curve in the direction sought with a large enough effect; inconclusive = small, poorly fitted or top-dose-only effect, or another doubt; inactive = no such curve, though single readings can be large; an effect the other way counts as inactive or inconclusive. Unless noted, % is scaled to controls: 0 for no effect and ±100 for the full control effect; potency is read from the fitted curve at half-maximal effect.

SMILES	HT1080 IDH1KD tx	KB-V1 cytotox	TDP1 cell CPT	HT1080-NT tox	KB-3-1 tox	TDP1 cell noCPT
CNC(=O)Nc1cccc(-c2ccnc(C)n2)c1	2%	i	7%	2%	i	-8%
CC(C)CN(C(=O)COC(=O)CCCc1c[nH]c2ccccc12)c1c(N)n(Cc2ccccc2)c(=O)[nH]c1=O	0%	.	-18%	-2%	.	-3%
Cc1ccc2c(c1)N(CCCC(=O)Nc1cccc(C(F)(F)F)c1)C(=O)CO2	-13%	i	?	-17%	i	16µM*
N=c1c(S(=O)(=O)c2ccccc2)cc2c(=O)n3ccccc3nc2n1CCCN1CCOCC1	3%	i	2%	0%	i	-27%
Cc1cc(C(C)(C)C)ccc1OCCCCN1CCCC1	-6%	i	?	-10%	i	?
COc1ccc(CN2CCN(Cc3nc4ccccc4s3)CC2CCO)c(C)c1C (configuration not stated)	?	i	?	?	?	15µM*
CCCCCCSc1cccc(-c2nc3cc(C)ccn3c2NC2CCCCC2)c1	-3%	?	21µM*	0%	i	16µM*
COc1ccccc1N(C)S(=O)(=O)c1ccc(C(=O)OCC(=O)NCc2cccs2)cc1	10%	i	-22%	2%	i	-7%
Cc1cccc(OC(C)C(=O)Nc2nc(-c3cccnc3)cs2)c1 (configuration not stated)	-16%	?	?	-8%	i	?
COC(=O)C1[C@H]2C(=O)N(Cc3cccs3)C[C@]23C=C[C@H]1O3 (some centres not stated)	-4%	i	11%	12%	i	-9%
COc1cccc(NC(=O)c2sc(-n3nc(C)c(Cc4ccccc4Cl)c3C)nc2C)c1	.	.	-17%	.	.	?
CC(=O)Nc1cccc(-c2ccnc3c2CC(C(=O)NCCC(F)(F)F)O3)c1 (configuration not stated)	21µM*	i	?	?	?	23µM*
CCCCc1nc2ccccc2n2c(-c3ccc(C)cc3)c3c(=O)n(C)c(=O)n(C)c3c12	.	i	?	.	i	12µM*
Cc1ccc(NC(=O)c2cc(NC(=O)c3ccco3)ccc2N2CCOCC2)cc1	-10%	i	?	-2%	i	16µM*
COc1cc(/C=C2\CC(C(C)(C)C)C/C(=C\c3cc(OC)c(OC)c(OC)c3)C2=O)cc(OC)c1OC (configuration not stated)	5.8µM*	i	15µM*	12µM*	8.2µM*	9.2µM*
COc1ccc(CNC(=O)c2[nH]c(C(F)(F)F)nc2-c2ccccc2)cc1OC	7%	?	-29%	-1%	i	-17%
COC(=O)c1ccc(OC)c(CSc2nnc(-c3ccc(C(C)(C)C)cc3)o2)c1	-3%	?	16µM*	-3%	?	21µM*
O=C(c1cccn1-c1nnc(N2CCCC2)s1)N1CCN(c2ccc(Cl)cc2)CC1	.	i	21µM*	.	i	23µM*
ClCc1nnc(-c2cc3c(s2)CCCC3)o1	?	?	10µM*	?	?	16µM*
S=C1NCN(CCc2ccccc2)CN1Cc1ccccc1	3%	i	?	-5%	i	?
Cc1ncc(CCl)c2c1OC(C)(C)OC2	0%	i	?	10%	i	23µM*
Cc1ccc(C)c(CN2C(=O)c3ccccc3S(=O)(=O)c3ccc(C(=O)Nc4ccccc4C(F)(F)F)cc32)c1	.	i	.	.	i	.
COc1ccc(-n2c(/C=C/c3c(C)[nH]c4ccccc34)nc3ccccc3c2=O)cc1	.	i	?	.	i	?
CCOc1ccc(NC(=O)CC2C(=O)N(c3ccc(OC)cc3)C(=O)N2CCc2cccs2)cc1 (configuration not stated)	-10%	18µM*	-22%	-6%	i	?
S=C(NCCc1ccccn1)Nc1ccc(Cl)cc1Cl	6%	i	-17%	9%	i	?
SMILES	HT1080 IDH1KD tx	KB-V1 cytotox	TDP1 cell CPT	HT1080-NT tox	KB-3-1 tox	TDP1 cell noCPT
C/C(CC(=O)Nc1ccc(OCc2ccccc2)cc1)=N\NC(=O)C(=O)Nc1cccc(C)c1	-15%	?	?	-1%	?	9.2µM*
CC(C)CCOc1ccc(Cl)cc1CN1CCOCC1	-10%	i	?	-13%	i	?
CCOc1ccc(/C=C2\SC(=O)N(CCNC(=O)C3COc4ccccc4O3)C2=O)cc1OC (configuration not stated)	-4%	16µM*	12µM*	-4%	i	9.2µM*
Cc1ccc(C(=O)NCc2ccc3c(c2)OCO3)c(Cl)c1	0%	i	-19%	1%	i	-3%
COc1cc(OC)c(N(C)S(=O)(=O)c2cccc(C(=O)NC3=NCCS3)c2)cc1Cl	16µM*	?	23µM*	?	?	?
CCOc1ccc(S(=O)(=O)Nc2ccc3oc(C)c(C(=O)OC(C)C)c3c2)cc1	.	13µM*	.	.	?	.
C[C@@H]1CN([C@@H](C)CO)C(=O)CCCn2nncc2CO[C@H]1CN(C)S(=O)(=O)c1cn(C)cn1	5%	i	12%	0%	?	11%
Cc1cc(Cl)ccc1OCCCC(=O)OCC(=O)c1c(N)n(C)c(=O)n(C)c1=O	4%	i	-3%	8%	i	7%
COc1cc(=O)n2c(c1C(=O)NC(C)c1ccco1)CCN(Cc1ccccc1Cl)CC2 (configuration not stated)	.	.	2%	.	.	-23%
CC(=O)Nc1nonc1-c1nnc(SCC(=O)Nc2ccc(F)cc2F)n1-c1ccccc1	.	i	?	.	i	?
Cc1cc(Cl)ccc1OCCCC(=O)NNC(=O)c1ccccc1O	?	i	?	?	?	23µM*
Cc1ccc2c(=O)cc(C(=O)Nc3ccc(S(=O)(=O)N(C)Cc4ccccc4)cc3)oc2c1	.	i	?	.	i	?
O=C(NC1CCCCC1)C(c1ccc(F)cc1)N(CCN1CCOCC1)C(=O)c1ccc(-c2ccccc2)[nH]1 (configuration not stated)	7%	i	1%	23%	i	-28%
Cc1csc(NC(=O)c2ccc3nc[nH]c3c2)n1	-21%	i	?	-29%	i	23µM*
O=C(NC1CCN(C(=O)N2c3ccccc3Sc3ccccc32)CC1)c1ccccc1Cl	?	?	?	?	i	23µM*
O=[N+]([O-])c1nn(-c2ccc(Cl)cc2)n(O)c1=NCc1ccccc1Cl	-10%	i	-18%	0%	i	?
Cc1nc2c(C(=O)NCc3ccco3)cnn2c(C)c1Cc1ccc(F)cc1Cl	-1%	i	11µM*	17%	i	?
